In all, about 110,000 compounds went through this assay and about 230 (0.21%) showed an effect of 50% or more. What follows is part of a selection rich in strong results, with near analogues and random picks from the rest.
Biological target: DPAP1 (Plasmodium falciparum, UniProt Q8IIJ9)
Assay: primary screen, percent inhibition; read by cleavage of a fluorogenic dipeptide substrate; higher = more effect of the substance
Set-up: species or system P. falciparum D10 trophozoite lysates; single well
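Further: 30 min substrate incubation versus DMSO and 10 µM JCP410 controls.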

Sequence of DPAP1 (Q8IIJ9 whole entry, looked up): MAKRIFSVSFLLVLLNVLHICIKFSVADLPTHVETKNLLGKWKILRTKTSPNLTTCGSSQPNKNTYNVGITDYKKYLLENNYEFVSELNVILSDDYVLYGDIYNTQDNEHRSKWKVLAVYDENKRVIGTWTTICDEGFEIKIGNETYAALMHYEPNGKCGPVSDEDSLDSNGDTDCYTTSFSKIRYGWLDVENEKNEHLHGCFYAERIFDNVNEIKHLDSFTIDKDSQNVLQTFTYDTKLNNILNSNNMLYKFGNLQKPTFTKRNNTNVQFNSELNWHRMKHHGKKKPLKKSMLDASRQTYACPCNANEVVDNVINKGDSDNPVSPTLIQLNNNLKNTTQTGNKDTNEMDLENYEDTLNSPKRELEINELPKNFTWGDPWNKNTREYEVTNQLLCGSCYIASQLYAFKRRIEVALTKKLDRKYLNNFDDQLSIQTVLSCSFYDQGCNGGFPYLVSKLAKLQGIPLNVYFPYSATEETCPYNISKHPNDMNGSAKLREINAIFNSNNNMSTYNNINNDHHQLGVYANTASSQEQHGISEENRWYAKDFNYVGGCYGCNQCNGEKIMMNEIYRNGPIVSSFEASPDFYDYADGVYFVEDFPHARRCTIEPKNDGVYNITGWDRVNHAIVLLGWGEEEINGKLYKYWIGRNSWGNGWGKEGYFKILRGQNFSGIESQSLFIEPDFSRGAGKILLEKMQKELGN

Compound | % Inhibition @ 10 uM [%]
CC1(C)CC2=NCC(=O)NC2=C(O)C1 | 59.8
Cn1cnc(S(=O)(=O)Nc2nnc(S)s2)c1 | 95.5
CCSC1=NSC2=NC(=O)/C(=C\c3c(C)[nH]c4ccccc34)C(=N)N12 | 4.79
N#CC1=C2SCN(Cc3ccccc3)CN2C(=O)CC1c1ccc(Cl)cc1 (stereo not drawn) | 42.2
N#Cc1c(-c2ccc(F)cc2)cc(C2CC2)nc1S | 4.63
Cc1cccc(CN2CCCC(O)C2)c1 (stereo not drawn) | -0.828
O=C1C(c2ccccc2)=C(c2ccccc2)C(=O)N1O | 3.25
Cc1ccnc(NC(=O)c2ccc(C)c(C)c2)c1 | 2.64
Cc1cccc(-c2[nH]c3c(C#N)cnn3c2NCCC(C)C)c1 | 3.84
N#Cc1c(C(F)(F)F)cc(-c2cccs2)nc1SCC(=O)N1CCOCC1 | 72.6
CCS(=O)(=O)N1CCC(C(=O)NCc2ccc(F)cc2Cl)CC1 | -6.75
CCCCn1c2ccccc2c2nnc(S)nc21 | 36.5
CN1C2CCC1CC(N1CCN(Cc3ccccc3)CC1)C2 (stereo not drawn) | -1.5
CC(C)CC(NC(=O)N1CCC(N2CCCCC2)CC1)C(=O)NCC#N (stereo not drawn) | -0.972
O=C1CC(Sc2ccccn2)C(=O)N1c1ccc(Br)cc1 (stereo not drawn) | 2.38
Cc1ccc(-n2nc(C)c3c(C)c(CCC(=O)NCC4CCCO4)c(C)nc32)cc1 (stereo not drawn) | 0.953
CCCCOC1CS(=O)(=O)CC1OCCCC (stereo not drawn) | -5.28
Cc1nnc2c(NCc3ccc4c(c3)OCO4)nc3ccc(C(=O)c4ccccc4)cc3n12 | 79.7
CCn1c(=S)[nH]c2sc3c(c2c1=O)CCC3 | 64.7
Cc1nc2scc(C)n2c(=O)c1S(=O)(=O)N1CCc2ccccc2C1 | -0.984
CCc1c(C)sc(NC(=O)COc2ccc(F)cc2)c1C#N | 0.777
CCOc1ccc(C2CC(=O)N3CN(CCc4ccccc4)CSC3=C2C#N)cc1 (stereo not drawn) | 71.1

Compound | % Inhibition @ 10 uM [%]
COc1ccc2nc(Cl)c(C3CC(c4ccc(Cl)cc4)=NN3C(C)=O)cc2c1 (stereo not drawn) | 4.18
Sc1nc(-c2ccccc2)cn1-c1ccccc1 | 37.1
O=C(NCc1ccc2c(c1)OCO2)c1noc2c1COc1ccccc1-2 | 73.5
CCN1CCN(C(=O)CS(=O)(=O)Cc2nc(-c3ccc(C)cc3)oc2C)CC1 | -3.7
CCOc1ccc(OCC)c(C2C(C#N)=C(N)SC(N)=C2C#N)c1 | 23.2
COc1ccccc1NC(=O)c1cc(OC)c(OC)c(OC)c1 | -5.67
O=C(c1sc(N2CCOCC2)nc1-c1ccccc1)c1c[nH]c2ccccc12 | 72.2
Cc1ccc(C(=O)NC2(C(F)(F)F)C(=O)Nc3c2c(=O)[nH]c(=O)n3-c2ccc(Cl)cc2)cc1 (stereo not drawn) | -3.39
CCC(=O)/N=c1/n(C)c2ccccc2n1CCOc1ccccc1 | 0.512
CCOc1ccc(-c2cc(NC(=O)Cn3ncc4c(=O)oc5ccc(C)cc5c43)on2)cc1 | -5.25
CC(C)n1c(-c2ccc(C(=O)N3CCN(C)CC3)cc2)nc2ccccc21 | 83.9
CCC(C)C(NCCC(=O)c1ccc(Br)cc1)C(=O)O (stereo not drawn) | -7.23
CCOc1ccc(C(=O)NCC2CCN(C(=O)c3ccc(OCC)cc3)CC2)cc1 | 5
COc1ccc2ccccc2c1C1CC(=O)N2CN(C)CSC2=C1C#N (stereo not drawn) | 36.5
COc1ccc(C(=O)NCc2nnc(SCC(=O)NCC3CCCO3)o2)cc1 (stereo not drawn) | 8.26
CCOc1ccc2c3c(c(=O)oc2c1)CCC3 | -3.38
Cc1cc(C)c(C#N)c(S)n1 | 89.9
CN1CCc2c(c(S)sc(=N)c2C#N)C1 | 5.59
Nc1nnc(-c2ccc([N+](=O)[O-])cc2)s1 | -0.0369
OC(c1ccccc1)c1nc2ccccc2n1CCc1ccccc1 (stereo not drawn) | -2.92
O=C(O)CCC(=O)Nc1ccc(S(=O)(=O)NC2CCCCC2)cc1 | 1.49
CCc1nn(CCCC(=O)NC2CCCCC2C)c(=O)c2cc3occc3n12 (stereo not drawn) | -0.281

Compound | % Inhibition @ 10 uM [%]
CP(=O)(O)c1nc2ccccc2s1 | -2.44
CCOc1ccc(C(=O)CCN(C)C)cc1 | -1.25
O=C1c2cccnc2C(=O)N1c1ccccc1-c1ccccc1 | -2.29
N#CC1=C2SCN(C3CCCCC3)CN2C(=O)CC1c1cccc2ccccc12 (stereo not drawn) | 53.8
CC(C)c1ccc(C2C(C#N)=C(N)SC(N)=C2C#N)cc1 | 46.7
N#Cc1ccc(-c2cccnc2)nc1SCc1ccccc1 | 61.4
COc1ccc(NC(=O)c2ccc(C)c(Br)c2)cc1 | 2.42
N#Cc1cc2c(N)c(C(=O)c3ccc(Br)cc3)sc2nc1N | 2.7
COc1ccc2c(c1)cc1c(=O)n(CC(=O)NCc3cccc(OC)c3OC)nc(C)n12 | 99.1
O=C1CC(c2nc(-c3ccccc3)cs2)C2(CCCCC2)O1 (stereo not drawn) | 4.08
COc1cc(-c2nnc3sc(/C=C/c4ccco4)nn23)cc(OC)c1OC | 6.01
CCOC(=O)c1sc(C)c2c(O)nc(-c3ccccc3)nc12 | -1.47
COc1cc(C2CC(=O)N3CN(Cc4ccccc4)CSC3=C2C#N)cc(Br)c1O (stereo not drawn) | 57
N=C1S/C(=C\c2ccco2)C(=O)N1c1nccs1 | -3.74
Cc1cc(C)c2c(-n3cccc3)nn(CC(=O)N3CCCCCC3)c2n1 | -3.52
Cc1ccc2c(c1)c1nnc(S)nc1n2Cc1ccccc1 | 3.73
CC(C)c1ccc(/C=C2/NC(=O)NC2=O)cc1 | -1.25
CC1(C)OCCN1C(=O)C(=O)c1c[nH]c2ccccc12 | -2.68
Cc1ccccc1CSCC(=O)NC1CCCC1 | 2.15
N#Cc1c(C(F)(F)F)cc(-c2cccs2)nc1SCc1ccncc1 | 57.7
Cc1cccc(Oc2nc3ccccn3c(=O)c2/C=C(\C#N)c2nc3ccccc3[nH]2)c1 | 6.78
CN(C)CC1CSCCC1(O)c1cccc(O)c1 (stereo not drawn) | -15.4

Compound | % Inhibition @ 10 uM [%]
COc1ccc(C(=O)CCNC(C)C(=O)O)cc1 (stereo not drawn) | 5.85
N#Cc1c(C(F)(F)F)cc(-c2cccs2)nc1SCc1nc(N)nc(N2CCOCC2)n1 | 64.2
COc1ccc2nc3sc(C(=O)N4CCC5(CC4)OCCO5)cc3cc2c1 | -4.16
COc1ccc(-c2cc(-c3ccc(OC)cc3)c3c(N)c(C(N)=O)sc3n2)cc1 | 19.8
N#CC1=C(N)SC(N)=C(C#N)C1c1ccc(Cl)cc1 | 50.8
N#CC1=C2SCN(Cc3cccnc3)CN2C(=O)CC1c1ccc(F)cc1 (stereo not drawn) | 55.3
Cc1cc(C)c(C#N)c(Cl)n1 | 1.27
COc1ccc(C(=O)N2CCN(CC(=O)N3CCOCC3)CC2)cc1 | 6.33
Cc1cc(C(F)(F)F)nn1CC(=O)Nc1sc2c(c1C(N)=O)CCCC2 | -1.49
Cc1nc(C(=O)N[C@@H](CC(C)C)C(=O)NCC#N)nn1-c1ccc(Cl)cc1Cl | 5.76
CCN1C(=O)C(=CNc2ccc3c(c2)-c2ccccc2C3)C(=O)N(CC)C1=O | -0.996
O=C(c1ccc(Oc2ccccc2)cc1)c1nc2c(n1O)CCCC2 | 1.74
CC1=CC2=NC(=O)/C(=C\c3cccn3CCCOc3ccc(C)cc3)C(=N)N2O1 | -1.43
COc1ccc(C2CC(=O)N3CN(Cc4ccccc4)CSC3=C2C#N)cc1OC (stereo not drawn) | 6.73
COc1ccccc1C(=O)Nc1cccc(F)c1 | -5.29
CCCOc1ccc(C(=O)CCNC(C(=O)O)C(C)C)cc1 (stereo not drawn) | 2.8
Cc1nnc(NC(=O)CSc2nnc(CNC(=O)COc3ccc(Cl)cc3)o2)s1 | -5.27
Cc1oc2c(C)c3oc(=O)c(CC(=O)N4CCOCC4)c(C)c3cc2c1-c1ccccc1 | 2.54
COCCCNC(=O)c1noc2c1COc1ccc(C)cc1-2 | 5.1
CCCSc1nc(N)c2c3c(sc2n1)CCCC3 | 10.6
COc1cc(C2C(C#N)=C(N)SC(N)=C2C#N)ccc1O | 28.3
Cc1nn(-c2ccccc2)c2sc(-c3nnc(S)o3)cc12 | 64.9

Compound | % Inhibition @ 10 uM [%]
CCN(CC)C(=O)Cn1cc(S(=O)(=O)Cc2cc(C)ccc2C)c2ccccc21 | 0.292
Cc1cc(C)c2c(n1)SCC(=O)N2CC(=O)NCc1cccc(Cl)c1 | -6.01
COc1cccc(C2CC(=O)N3CN(CCc4sccc4C)CSC3=C2C#N)c1 (stereo not drawn) | 56.9
CC(C)n1c(-c2ccccc2)nc2ccccc21 | -0.769
Cc1ccc(OCC(=O)Nc2ccccc2)c(C)c1 | 78
c1ccc(CC2CCN(Cc3ccco3)CC2)cc1 | -2.56
CCS(=O)(=O)c1nc(S(=O)(=O)c2ccc(Cl)cc2)c(N2CCOCC2)s1 | -2.25
COc1ccc(C(=O)NCc2nnc(SCC(=O)NC3CCCCC3)o2)cc1 | 76.6
c1ccc(CN2CCn3c4c(c5ccccc53)CCCC42)cc1 (stereo not drawn) | -1.25
CC(=O)Nc1ccc(NC(=O)c2cccc(Cl)c2Cl)cc1 | 3.74
Cc1cccc(Nc2nc(-c3sc(N)nc3C)cs2)c1 | 2.7
N#Cc1c(C(F)(F)F)cc(-c2ccccc2)nc1SCc1nc(N)nc(N2CCOCC2)n1 | 5.18
c1ccc2c(c1)OCC(c1nnc3sc(-c4ccncc4)nn13)O2 (stereo not drawn) | 2.68
COc1ccc(S(=O)(=O)N2CCSC2c2ccccc2)cc1 (stereo not drawn) | 3.19
COc1ccc(S(=O)(=O)N2CCSC2c2ccccc2Cl)cc1 (stereo not drawn) | 68.6
O=C(c1ccco1)N1CCN(C2CCC(c3ccccc3)CC2)CC1 (stereo not drawn) | -0.274
COc1cc(C2=N/C(=C\c3ccc(SC)cc3)C(=O)O2)cc(OC)c1OC | -20.1
O=c1ncn(-c2ccccc2F)c2ncccc12 | -10.2
COc1ccc(C2=NN3C(C2)c2cc(OC)ccc2OC3(C)C)cc1 (stereo not drawn) | 43.8
CN(Cc1cnn(-c2ccccc2)c1)S(=O)(=O)c1ccc(-c2cc(C(F)(F)F)no2)s1 | 1.05

From paper PMC6919601, “Identification of Plasmodium dipeptidyl aminopeptidase allosteric inhibitors by high throughput screening” (PLoS ONE, 2019)
